Experimental data from ChEMBL document CHEMBL4888484, “Replenishing the malaria drug discovery pipeline: Screening and hit evaluation of the MMV Hit Generation Library 1 (HGL1) against asexual blood stage Plasmodium falciparum ,using a nano luciferase reporter read-out” (2022).
In all, about 150,000 compounds went through this assay and about 540 (0.36%) showed an effect of 50% or more. This is one part of a sample in which strong results are shown more often than they occur.

System: Plasmodium falciparum
Experiment: Primary screen in NF54 nanoGlo assay, in single point, at 2uM, 72h; a lower Z score goes with more inhibition
Assay type: functional, Erythrocyte
Conditions: timepoint 72 hour

In order of falling “% Inhibition” value:
1. O=C(Nc1cc(-c2onc3c2CCCC3)cc(C(F)(F)F)c1)c1cncc(Br)c1  96%
2. N#Cc1nc2c(C#N)c(N)n(CCc3ccccc3)c2nc1C#N  88%
3. Cc1nnc(-c2ccc3ccn(CC(=O)Nc4ccc(F)c(Cl)c4)c3c2)o1  85%
4. CCc1cccc(NC(=O)Cn2ccc3ccc(-c4nnc(C)o4)cc32)c1  78%
5. Cc1cccc(C(=O)Nc2nc3cc4sc(NC(=O)c5cccc(C)c5)nc4cc3s2)c1  64%
6. Cc1cccc(CN2CCC[C@H](C(=O)c3ccc4c5c(cccc35)CC4)C2)n1  58%
7. Cc1cccc(NC(=O)[C@H]2CCN(c3cn[nH]c(=O)c3)C2)c1  52%
8. Cc1ccc(S(=O)(=O)N(CC(=O)N[C@@H](C)c2ccccc2)c2cccc(Br)c2)cc1  50%
9. Cc1cccc(S(=O)(=O)Nc2ccc3nc(NC(=O)c4ccccc4)sc3c2)c1  37%
10. COc1ccc(-c2nc3ccc(C(=O)NC4CCCC(C)C4C)cc3nc2-c2ccc(OC)c(OC)c2)cc1OC (configuration not stated)  24%
11. Cc1ncsc1Cn1ccn2nc(C(F)(F)F)cc2c1=O  15%
12. O=C1NCCCN1C1CCN(Cc2ccc(Cl)c(C(F)(F)F)c2)CC1  10%
13. COc1cccc(NC(=O)Cn2ccc3ccc(-c4nnc(C)o4)cc32)c1  7%
14. Cc1ccc(CNC[C@H](O)c2cccnc2)c(Br)c1  7%
15. Cc1cccc(NC(=O)Cn2ccc3ccc(-c4nnc(C)o4)cc32)c1  6%
16. c1[nH]nnc1CCN1CCOC[C@@H]1CC1CCOCC1  5%
17. c1csc([C@@H]2CN(c3ncnc4sccc34)CCO2)n1  5%
18. Cc1cc(C)cc(NC(=O)Cn2ccc3ccc(-c4nnc(C)o4)cc32)c1  2%
19. COc1cc(-c2ccc(C(=O)N3CCC[C@H](O)C3)cc2)nc(OC)n1  2%
20. COc1ccccc1N(CC(=O)N[C@H](C)c1ccccc1)S(=O)(=O)c1ccc(C)cc1  1%
21. COc1ccc(C(=O)N[C@H]2CCOC3(CCOCC3)C2)c(C)c1  0%
22. O=C(Nc1ccc(-c2onc3c2CCCC3)cc1)c1c(Cl)cc(Cl)cc1Cl  -2%
23. O=C(Nc1cc(Br)cc(C(F)(F)F)c1)c1ccnnc1  -2%
24. C[C@H]1COCCN1C(=O)CCc1ccco1  -2%
25. Cc1ccc(NC(=O)Cn2ccc3ccc(-c4nnc(C)o4)cc32)cc1  -3%
26. Cc1cc(C(=O)N2CCC[C@H](C(=O)c3ccc4c5c(cccc35)CC4)C2)nc(N)n1  -4%
27. COC(=O)c1ccccc1NC(=O)C[C@@H]1Nc2cccc3cccc(c23)NC1=O  -5%
28. COc1ccc(CCn2c(N)c(-c3nc4ccccc4s3)c3nc(C#N)c(C#N)nc32)cc1OC  -5%
29. CCc1cnc(Cn2nc(-c3ccccc3)cc(C(F)(F)F)c2=O)o1  -6%
30. C=CC[C@]1(C(=O)O)CCCN(Cc2c(C)nn(CC)c2C)C1  -6%
31. CCCCN1C(=O)[C@](NS(=O)(=O)c2ccc(NC(C)=O)cc2)(C(F)(F)F)C(C(C)=O)=C1C  -7%
32. Cc1cc(-c2c(C)sc(C)c2S(=O)(=O)N2CCOCC2)on1  -8%
33. Cc1cccc(C(=O)N=C(N)Nc2nc3ccccc3s2)c1  -8%
34. CC(=O)N1CCC(N2CCC[C@H](C(=O)c3ccc4c5c(cccc35)CC4)C2)CC1  -11%
35. Cc1cccc(CNC(=O)[C@H]2CCN(c3cn[nH]c(=O)c3)C2)c1  -12%
36. COc1cc2c(cc1OC)C(=O)N(Cc1ccccc1)C(=O)C2=O  -13%
37. COCc1ccc(CNCc2cc3cc(Cl)c(Cl)cc3[nH]2)cc1  -13%
38. O=C(Nc1ccc(N2CCOCC2)cc1)[C@H]1CCN(c2cn[nH]c(=O)c2)C1  -14%
39. Cc1ccc(S(=O)(=O)N(CC(=O)N[C@@H]2C[C@H]3CC[C@@H]2C3)c2cccc(Br)c2)cc1  -15%
40. O=C(NC1CCCCC1)c1nn(-c2ccc(F)cc2)c2ccccc2c1=O  -15%
41. N#Cc1nc2c(S(=O)(=O)c3ccccc3)c(N)n(Cc3ccc(Cl)cc3)c2nc1C#N  -16%

In order of rising Z score:
1. N#Cc1nc2c(C#N)c(N)n(CCc3ccccc3)c2nc1C#N  -11.87
2. Cc1cccc(CN2CCC[C@H](C(=O)c3ccc4c5c(cccc35)CC4)C2)n1  -11.5
3. Cc1nnc(-c2ccc3ccn(CC(=O)Nc4ccc(F)c(Cl)c4)c3c2)o1  -10.55
4. CCc1cccc(NC(=O)Cn2ccc3ccc(-c4nnc(C)o4)cc32)c1  -9.29
5. O=C(Nc1cc(-c2onc3c2CCCC3)cc(C(F)(F)F)c1)c1cncc(Br)c1  -8.79
6. COc1ccc(-c2nc3ccc(C(=O)NC4CCCC(C)C4C)cc3nc2-c2ccc(OC)c(OC)c2)cc1OC (configuration not stated)  -2.87
7. Cc1ncsc1Cn1ccn2nc(C(F)(F)F)cc2c1=O  -1.93
8. O=C1NCCCN1C1CCN(Cc2ccc(Cl)c(C(F)(F)F)c2)CC1  -1.75
9. Cc1ccc(S(=O)(=O)N(CC(=O)N[C@@H](C)c2ccccc2)c2cccc(Br)c2)cc1  -1.08
10. c1[nH]nnc1CCN1CCOC[C@@H]1CC1CCOCC1  -1.02
11. COc1cccc(NC(=O)Cn2ccc3ccc(-c4nnc(C)o4)cc32)c1  -0.81
12. Cc1cccc(NC(=O)Cn2ccc3ccc(-c4nnc(C)o4)cc32)c1  -0.76
13. c1csc([C@@H]2CN(c3ncnc4sccc34)CCO2)n1  -0.74
14. Cc1ccc(CNC[C@H](O)c2cccnc2)c(Br)c1  -0.68
15. Cc1cccc(S(=O)(=O)Nc2ccc3nc(NC(=O)c4ccccc4)sc3c2)c1  -0.65
16. COc1cc(-c2ccc(C(=O)N3CCC[C@H](O)C3)cc2)nc(OC)n1  -0.43
17. Cc1cccc(NC(=O)[C@H]2CCN(c3cn[nH]c(=O)c3)C2)c1  -0.4
18. Cc1cc(C)cc(NC(=O)Cn2ccc3ccc(-c4nnc(C)o4)cc32)c1  -0.2
19. COc1ccccc1N(CC(=O)N[C@H](C)c1ccccc1)S(=O)(=O)c1ccc(C)cc1  -0.13
20. COc1ccc(C(=O)N[C@H]2CCOC3(CCOCC3)C2)c(C)c1  0.06
21. C[C@H]1COCCN1C(=O)CCc1ccco1  0.25
22. O=C(Nc1ccc(-c2onc3c2CCCC3)cc1)c1c(Cl)cc(Cl)cc1Cl  0.3
23. O=C(Nc1cc(Br)cc(C(F)(F)F)c1)c1ccnnc1  0.3
24. Cc1ccc(NC(=O)Cn2ccc3ccc(-c4nnc(C)o4)cc32)cc1  0.31
25. Cc1cc(C(=O)N2CCC[C@H](C(=O)c3ccc4c5c(cccc35)CC4)C2)nc(N)n1  0.45
26. COC(=O)c1ccccc1NC(=O)C[C@@H]1Nc2cccc3cccc(c23)NC1=O  0.52
27. CCc1cnc(Cn2nc(-c3ccccc3)cc(C(F)(F)F)c2=O)o1  0.55
28. Cc1cccc(C(=O)N=C(N)Nc2nc3ccccc3s2)c1  0.72
29. Cc1cccc(C(=O)Nc2nc3cc4sc(NC(=O)c5cccc(C)c5)nc4cc3s2)c1  0.77
30. COc1ccc(CCn2c(N)c(-c3nc4ccccc4s3)c3nc(C#N)c(C#N)nc32)cc1OC  0.86
31. CCCCN1C(=O)[C@](NS(=O)(=O)c2ccc(NC(C)=O)cc2)(C(F)(F)F)C(C(C)=O)=C1C  0.92
32. C=CC[C@]1(C(=O)O)CCCN(Cc2c(C)nn(CC)c2C)C1  1
33. COc1cc2c(cc1OC)C(=O)N(Cc1ccccc1)C(=O)C2=O  1.31
34. COCc1ccc(CNCc2cc3cc(Cl)c(Cl)cc3[nH]2)cc1  1.44
35. Cc1cc(-c2c(C)sc(C)c2S(=O)(=O)N2CCOCC2)on1  1.45
36. Cc1cccc(CNC(=O)[C@H]2CCN(c3cn[nH]c(=O)c3)C2)c1  1.58
37. CC(=O)N1CCC(N2CCC[C@H](C(=O)c3ccc4c5c(cccc35)CC4)C2)CC1  1.6
38. O=C(Nc1ccc(N2CCOCC2)cc1)[C@H]1CCN(c2cn[nH]c(=O)c2)C1  1.91
39. O=C(NC1CCCCC1)c1nn(-c2ccc(F)cc2)c2ccccc2c1=O  2.13
40. Cc1ccc(S(=O)(=O)N(CC(=O)N[C@@H]2C[C@H]3CC[C@@H]2C3)c2cccc(Br)c2)cc1  2.16
41. N#Cc1nc2c(S(=O)(=O)c3ccccc3)c(N)n(Cc3ccc(Cl)cc3)c2nc1C#N  2.57
